From PubChem BioAssay (NCATS)
Inconclusive results are not listed. Unmarked numbers belong to inactive results. The call rests on the fitted dose curve; in most records, active means well fitted inhibition curve with a large enough effect; inconclusive means small, poorly fitted or top-dose-only effect; inactive means flat fitted curve, though single readings scatter.

These compounds were tested on HaCat (assay: Cytotoxic Profiling of Annotated Libraries Using Quantitative High-Throughput Screening (AID 1296008; further: nearly all actives have a fitted effect of over 60% in size)). Conditions: Five cell lines viability, CellTiter-Glo ATP luminescence, 48-72 h; max response: hits give low values.
How it was run: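 Compounds were pin-transferred onto cells and incubated 48 or 72 hr at 37 degree Celsius, 95% humidity. CellTiter-Glo was added, plates sat 10 min at room temperature, then ATP-coupled luminescence was imaged as the viability read-out.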
On the % scale 0 is the no-effect control and ±100 the full control effect.

First: CC(C)(C)c1ccc(-c2nc3c(N4CCN(Cc5ccc6nccnc6c5)CC4)cccc3[nH]2)cc1
Second: CCC(=C(c1ccc(OCCN2CCCC2)cc1)c1ccc(OCCN2CCCC2)cc1)c1ccccc1
The max response of the first is lower: -27.9% for the first, -11% for the second.

Compared with `COc1ccc2nc(-c3cc(OC)c(OC)c(OC)c3)cc(C(=O)NCC(=O)Nc3ccc(C(C)=O)cc3)c2c1`, `COC1CCN(c2cccc(-c3cc(NC(C)=O)nc(-n4nc(C)cc4C)n3)n2)CC1` is higher in max response: -18% for the first, -6.53% for the second.
